About 2,000 (36%) of roughly 5,500 compounds were called active. Inconclusive results (about 18%) are left out. Cut-off read from the data, not from the text of the source: active = normalized growth mostly below about 0.91 (no sharp cut-off); inconclusive = no clear call, values can overlap the other calls; inactive = mostly above about 0.92. Some of the results follow.
Experiment: chemical genetic growth profiling, strain panel (AID 1159580);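 note: tested at 20 µM; growth read once vehicle control cultures reached saturation at 30 °C; 1 = growth at the plate median or of vehicle wells; lower values mean less growth of the strain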
Details: growth OD
[1] = S. cerevisiae deletion strains, locus YJR075W, strain HOC1, hits give low values
[2] = S. cerevisiae deletion strains, locus YMR307W, strain GAS1, hits give low values
[3] = S. cerevisiae deletion strains, locus YNL322C, strain KRE1, hits give low values
[4] = S. cerevisiae deletion strains, locus YPL055C, strain LGE1, hits give low values
[5] = S. cerevisiae deletion strains, locus YPL241C, strain CIN2, hits give low values
[6] = S. cerevisiae deletion strains, locus YAL013W, strain DEP1, hits give low values
[7] = S. cerevisiae deletion strains, locus YBR229C, strain ROT2, hits give low values
[8] = S. cerevisiae deletion strains, locus YDL101C, strain DUN1, hits give low values
[9] = S. cerevisiae deletion strains, locus YDL134C, strain PPH21, hits give low values
[10] = S. cerevisiae deletion strains, locus YDR150W, strain NUM1, hits give low values
[11] = S. cerevisiae deletion strains, locus YEL061C, strain CIN8, hits give low values
[12] = S. cerevisiae deletion strains, locus YGR078C, strain PAC10, hits give low values
[13] = S. cerevisiae deletion strains, locus YHR030C, strain SLT2, hits give low values
[14] = S. cerevisiae deletion strains, locus YHR087W, strain rtc3, hits give low values
[15] = S. cerevisiae deletion strains, locus YJR043C, strain POL32, hits give low values
[16] = S. cerevisiae deletion strains, locus YKL190W, strain CNB1, hits give low values
[17] = S. cerevisiae deletion strains, locus YLR039C, strain RIC1, hits give low values
[18] = S. cerevisiae deletion strains, locus YLR058C, strain SHM2 (second series), hits give low values
[19] = S. cerevisiae deletion strains, locus YLR085C, strain ARP6, hits give low values
[20] = S. cerevisiae deletion strains, locus YLR262C, strain YPT6, hits give low values
[21] = S. cerevisiae deletion strains, locus YML094W, strain GIM5, hits give low values
[22] = S. cerevisiae deletion strains, locus YMR219W, strain ESC1, hits give low values
[23] = S. cerevisiae deletion strains, locus YMR263W, strain SAP30, hits give low values
[24] = S. cerevisiae deletion strains, locus YNL153C, strain GIM3, hits give low values
[25] = S. cerevisiae deletion strains, locus YNL298W, strain CLA4 (second series), hits give low values
[26] = S. cerevisiae deletion strains, locus YNR030W, strain Alg12, hits give low values
[27] = S. cerevisiae deletion strains, locus YPR135W, strain CTF4, hits give low values
[28] = S. cerevisiae deletion strains, locus YGR229C, strain SMI1, hits give low values
[29] = S. cerevisiae deletion strains, locus YCL061C, strain MRC1, hits give low values

Measured: normalized growth

Nc1ccc(CCNc2ncnc3c2ncn3C2OC(CO)C(O)C2O)cc1 (stereo unspecified)
inactive: S. cerevisiae deletion strains, locus YAL040C, strain CLN3, hits give low values 1.03 | S. cerevisiae deletion strains, locus YCL061C, strain MRC1 (second series), hits give low values 0.997 | S. cerevisiae deletion strains, locus YDR363W, strain ESC2, hits give low values 0.988 | S. cerevisiae deletion strains, locus YER002W, strain NOP16, hits give low values 0.991 | [1] 1 | [2] 1.02 | S. cerevisiae deletion strains, locus YNL175C, strain NOP13, hits give low values 0.985 | S. cerevisiae deletion strains, locus YNL197C, strain WHI3, hits give low values 1.01 | S. cerevisiae deletion strains, locus YNL224C, strain SQS1, hits give low values 0.977 | [3] 0.995 | S. cerevisiae deletion strains, locus YOR083W, strain WHI5 (second series), hits give low values 0.995 | [4] 0.986 | [5] 0.999

OCc1nccn1Cc1ccc(Cl)cc1
inactive: [6] 1.02 | [7] 1 | [8] 1.03 | [9] 1.02 | [10] 1.05 | [11] 1 | [12] 1 | [14] 0.983 | [15] 1.03 | [1] 0.944 | [16] 0.999 | [17] 0.889 | [18] 0.998 | [19] 1.02 | [20] 0.849 | [21] 0.983 | [22] 1.01 | [23] 1.04 | [24] 1.02 | [25] 0.923 | [3] 1 | [26] 0.947 | [4] 1.08 | [5] 1.02 | [27] 1.03
active: [13] 0.288 | [2] 1.51 [resistant]

COC(=O)c1ccsc1N
inactive: [6] 0.988 | [7] 1 | [8] 1.01 | [10] 1.07 | [11] 0.985 | [12] 1 | [28] 0.981 | [13] 1.09 | [14] 0.995 | [15] 1.02 | [1] 1.01 | [16] 0.99 | [17] 1 | [18] 0.983 | [19] 0.94 | [20] 1.14 | [21] 0.97 | [22] 0.993 | [23] 1.02 | [24] 1 | [25] 0.963 | [3] 0.992 | [26] 0.976 | [4] 0.986 | [5] 0.958 | [27] 1.11

COC(=O)c1cscc1Sc1ccc(Cl)cc1
inactive: [6] 0.948 | [7] 0.953 | [29] 0.978 | [8] 0.961 | [10] 0.983 | [11] 0.931 | [12] 0.956 | [14] 0.944 | S. cerevisiae deletion strains, locus YJL187C, strain SWE1, hits give low values 0.995 | [15] 0.987 | [1] 0.943 | [18] 0.955 | [21] 0.914 | [22] 0.96 | [23] 0.989 | [24] 0.968 | [25] 0.916 | [4] 0.998 | S. cerevisiae strains, strain wild type, hits give low values 0.949
active: [9] 0.82 | [13] 0.319 | [17] 0.747 | [19] 0.664 | [20] 0.771 | [3] 0.939 | [26] 0.848 | [5] 0.845 | [27] 0.565

COc1cscc1C(N)=O
inactive: [6] 1.01 | [7] 0.984 | [29] 1.02 | [8] 1 | [10] 1.06 | [11] 0.959 | [12] 1.01 | [28] 0.99 | [13] 1.06 | [14] 1.03 | [15] 1.04 | [1] 1.04 | [17] 1.01 | [18] 0.997 | [19] 0.965 | [20] 0.998 | [21] 0.979 | [22] 0.987 | [23] 1.06 | [2] 0.966 | [24] 1.01 | [25] 0.969 | [3] 0.996 | [26] 1.01 | [4] 1.12 | [5] 0.957 | [27] 1.14
